About 83,000 compounds went through this panel and 20% of them were active in at least one assay; those are over-represented in the sample as a whole.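 96-well plates, one dose, 48 hours. Percent growth reported; active if below 10.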 Unmarked numbers belong to inactive results. The source made the active and inactive calls.
Key:
Assay in all cases: NCI-60 one-dose screen, 48 h (100 = growth as untreated, 0 = no growth, -100 = all killed)
Conditions in all cases: 10 µM unless noted
HCT-15 colon = system: HCT-15 colon
HT29 colon = system: HT29 colon
SNB-75 CNS = system: SNB-75 CNS
SNB-19 CNS = system: SNB-19 CNS
U251 CNS = system: U251 CNS
PC-3 prostate = system: PC-3 prostate
SK-MEL-5 melanoma = system: SK-MEL-5 melanoma
UACC-62 melanoma = system: UACC-62 melanoma
LOX IMVI melanoma = system: LOX IMVI melanoma
SK-MEL-28 melanoma = system: SK-MEL-28 melanoma
SK-MEL-2 melanoma = system: SK-MEL-2 melanoma
EKVX NSCLC = system: EKVX NSCLC
SN12C renal = system: SN12C renal
UO-31 renal = system: UO-31 renal
TK-10 renal = system: TK-10 renal
ACHN renal = system: ACHN renal
CAKI-1 renal = system: CAKI-1 renal
A498 renal = system: A498 renal
CCRF-CEM leukemia = system: CCRF-CEM leukemia
MOLT-4 leukemia = system: MOLT-4 leukemia

Row | Compound | growth (HCT-15 colon) | growth (HT29 colon) | growth (SNB-75 CNS) | growth (SNB-19 CNS) [%] | growth (U251 CNS) | growth (PC-3 prostate) [%] | growth (SK-MEL-5 melanoma) | growth (UACC-62 melanoma) | growth (LOX IMVI melanoma) | growth (SK-MEL-28 melanoma) [%] | growth (SK-MEL-2 melanoma) [%] | growth (EKVX NSCLC) [%] | growth (SN12C renal) [%] | growth (UO-31 renal) [%] | growth (TK-10 renal) [%] | growth (ACHN renal) [%] | growth (CAKI-1 renal) [%] | growth (A498 renal) | growth (CCRF-CEM leukemia) [%] | growth (MOLT-4 leukemia) [%]
1 | CN1C(=O)N(C)C2C1NN=c1s/c(=C\c3ccc(F)cc3)c(=O)n12 (stereo not given) | 27.3% | 2.74% (active) | -7.45% (active) | 34.8 | 26.8% | 34.8 | 31.7% | 26.7% | 36.1% | 59.4 | 48.6 | 63.8 | 36.3 | 39.8 | 65.1 | 39.2 | 29.1 | 9.72% (active) | 18.1 | 23.2
2 | Cc1ccc2nc(/C=C/c3ccc(N(C)C)cc3)cc(C)c2c1 | 18% | 2.01% (active) | 14.5% | 26.2 | 26.2% | 38.9 | 33.3% | 23.2% | 34.1% | 48.1 | 34.8 | 52.4 | 35.6 | 33.5 | 43.8 | 32.9 | 18.2 | 27.2% | 17.1 | 40
3 | Cc1cc2c(c(C)n1)CN(C(=O)Nc1nc(-c3cncs3)ccc1N)C2 | 102% | 91% | 90.3% | 99.5 | 86.9% | 104 | 105% | 91.9% | 111% | 105 | 81 | 97.3 | 105 | 92 | 62.7 | 106 | 76.8 | 96% | 107 | 107
4 | Clc1ccc(C2=Nn3c(nnc3-c3cc(Cl)cc(Cl)c3Cl)SC2)cc1 | 32.3% | 6.41% (active) | 31.7% | 32.8 | 20.9% | 20.2 | 0.698% (active) | 31.9% | 39.8% | 62.1 | 80.3 | 70.6 | 88.4 | 51.6 | 87.4 | 58.2 | 78.7 | 55.9% | 36.1 | 26.7
5 | COc1cc(/C=N/NC(=O)c2ccc3nc(-c4ccc(Cl)cc4)[nH]c3c2)cc(OC)c1OC | 96% | 39.9% | 86.6% | 71 | 53.2% | 59.9 | 41.9% | 28.7% | 50.6% | 46.5 | 83.6 | 95.8 | 68.5 | 88.3 | 77.4 | 67.4 | 76 | -1.95% (active) | 36.6 | 41.6
6 | N=C(N)c1ccc(-c2ccc(-c3ccc(Cl)cc3Cl)s2)nc1 | -15.2% (active) | 4.27% (active) | 92.4% | 56.3 | -10.6% (active) | 73.2 | 97.7% | 103% | -67.9% (active) | 116 | 109 | 93.6 | 81 | 91.3 | 122 | 74.2 | 39.1 | 104% | 39.1 | 13.5
7 | O=C1c2ccccc2C(=O)c2cc(Cn3c[n+](Cc4ccc5ccccc5c4)c4ccccc43)ccc21 | 89.8% | 51.5% | 42.3% | 45 | 57.1% | 27.7 | 34.1% | 4.86% (active) | 52% | 45.4 | 51.2 | 73.9 | 47.8 | 72.8 | 67.8 | 92.4 | 40.5 | 77.8% | 22.1 | 28.1
8 | CC1=C(C(=O)c2ccccc2)C(c2ccc3c(c2)OCO3)NC(=S)N1 (stereo not given) | 33.7% | 18.5% | -1.4% (active) | 63.8 | 37.5% | 61.5 | 28.2% | 51.6% | 36.2% | 70.9 | 60.5 | 73.5 | 51.4 | 55.7 | 66 | 45.5 | 35.6 | -12.5% (active) | 41.2 | 36.6
9 | C[C@@H]1N=C(c2ccc(Cl)cc2Cl)Nc2nc3ccccn3c2C1=O | 35.1% | 7.68% (active) | 58.7% | 60.8 | 41.4% | 39.1 | 39.6% | 40.5% | 51.3% | 60.7 | 38.2 | 82.5 | 75.8 | 52.4 | 74.5 | 60.2 | 47.2 | 60.7% | 56.6 | 50.4
